Data as given in PubChem BioAssay (NCATS).
Records with an inconclusive call do not appear. The source made the active and inactive calls. Unless noted, the call rests on the fitted dose curve; in most records, active means well fitted curve in the direction sought with a large enough effect; inconclusive means small, poorly fitted or top-dose-only effect, or another doubt; inactive means no such curve, though single readings can be large; an effect the other way counts as inactive or inconclusive.

Tests used:
[1] = molecular target: DNA repair nuclease/redox regulator APEX1 (Homo sapiens) (UniProt P27695); experiment: qHTS Validation Assay for Inhibitors of the Human Apurinic/apyrimidinic Endonuclease 1 (APE1) (AID 1705;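 further: TAMRA fluorescence gain over two minutes as APE1 cuts a quenched THF abasic duplex; on the % scale 0 is the no-effect control and ±100 the full control effect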)
Sequence of DNA repair nuclease/redox regulator APEX1 (Homo sapiens) (P27695 whole entry, looked up): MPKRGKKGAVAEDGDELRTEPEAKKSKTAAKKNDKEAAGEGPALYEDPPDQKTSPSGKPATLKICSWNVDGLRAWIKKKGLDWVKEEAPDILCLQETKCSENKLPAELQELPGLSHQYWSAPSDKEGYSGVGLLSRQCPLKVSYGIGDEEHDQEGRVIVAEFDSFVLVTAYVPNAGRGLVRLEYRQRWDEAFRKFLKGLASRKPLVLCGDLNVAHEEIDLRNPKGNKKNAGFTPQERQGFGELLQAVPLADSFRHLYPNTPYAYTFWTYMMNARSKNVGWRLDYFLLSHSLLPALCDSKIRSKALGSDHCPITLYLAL
Summary of the method: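 Activity read as rising fluorescence (598 nm emission, 525 nm excitation) from incision of a TAMRA/BHQ-2 duplex carrying a THF abasic site (50 nM). Compound and enzyme sat 15 min at RT before substrate start; signal change between first and third 60-s reads.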

[2] = Counterscreen for APE1 Inhibitors: Fluorescent Dye Displacement Validation Assay (AID 1707);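 further: plate controls were ThO with dsDNA and no compound for no effect and ThO without dsDNA for full effect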
Summary of the method: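 Thiazole Orange displacement from dsDNA: 250 nM ThO with 50 nM TAMRA-labelled abasic-site (tetrahydrofuran) duplex in 50 mM Tris-HCl pH7.5, 50mM NaCl, 2 mM MgCl2, 0.01% Tween-20. Loss of endpoint fluorescence (ex 480 nm, em 540 nm) flags DNA binders.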

[3] = molecular target: Endonuclease 4 (Escherichia coli (strain K12)) (UniProt P0A6C1); experiment: Counterscreen for APE1 Inhibitors: qHTS Validation Assay for Inhibitors of Endonuclease IV (AID 1708); further: on the % scale 0 is the no-effect control and ±100 the full control effect
Summary of the method: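 E. coli EndoIV at 2 nM final, preincubated 15 min at room temperature with compound, then 50 nM TAMRA/BHQ-2 THF abasic-site duplex added. Buffer: 50 mM Tris-HCl pH 7.5, 50 mM NaCl, 2 mM MgCl2, 1 mM DTT, 0.01% Tween-20. Kinetic fluorescence increase, third minus first read.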

[4] = qHTS for differential inhibitors of proliferation of Plasmodium falciparum line GB4 (AID 1816); details: Potency: Plasmodium falciparum GB4 proliferation inhibition;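 further: parasite growth measured after 72 h incubation; 0% = vehicle DMSO and -100% = reference inhibitor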
[5] = qHTS for differential inhibitors of proliferation of Plasmodium falciparum line 3D7 (AID 1876);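 further: parasite growth measured after three days of culture; 0% = vehicle wells and -100% = reference inhibitor wells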
[6] = qHTS for differential inhibitors of proliferation of Plasmodium falciparum line D10 (AID 1877);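 further: parasites grown with compound for 72 h before DNA staining; plate controls were vehicle wells for no effect and reference inhibitor wells for full effect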
[7] = qHTS for differential inhibitors of proliferation of Plasmodium falciparum line Dd2 (AID 1882); details: Potency: Plasmodium falciparum Dd2 proliferation inhibition;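 further: plate controls were DMSO vehicle for no effect and 0.29 µM artemisinin for full effect; nearly all actives have a fitted effect of over 65% in size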
Summary of the method: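 Dd2-infected erythrocytes (0.3% parasitemia, 2.5% hematocrit final) incubated with compound 72 h at 37 C, 5% CO2; lysed with saponin/Triton buffer containing SYBR Green I, incubated overnight in the dark, then read by fluorescence (485/535 nm). Normalized to 0.29 uM artemisinin and DMSO.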

[8] = qHTS for differential inhibitors of proliferation of Plasmodium falciparum line HB3 (AID 1886); details: Potency: Plasmodium falciparum HB3 proliferation inhibition;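 further: parasites grown with compound for 72 h before SYBR Green readout; plate controls were vehicle for no effect and reference inhibitor for full effect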
[9] = molecular target: Ferritin light chain (Equus caballus) (UniProt P02791); experiment: qHTS Validation Assay for Identification of Novel General Anesthetics (AID 2323); further: on the % scale 0 is the no-effect control and ±100 the full control effect
Sequence of Ferritin light chain (Equus caballus) (P02791 2-175 limits assumed): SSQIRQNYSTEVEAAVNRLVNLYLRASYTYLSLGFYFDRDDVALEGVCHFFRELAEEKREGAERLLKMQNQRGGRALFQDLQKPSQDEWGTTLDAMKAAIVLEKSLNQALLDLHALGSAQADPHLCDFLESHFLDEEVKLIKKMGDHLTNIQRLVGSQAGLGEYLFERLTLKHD
Summary of the method: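 Competitive displacement of the profluorescent anesthetic 1-AMA (50% saturated, PBS) from 10 uM apoferritin, 10 min, room temperature. Activity is normalized 380/535 nm fluorescence; concentration-response fitted with a four-parameter Hill equation.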

[10] = molecular target: ATP-dependent DNA helicase Q1 (Homo sapiens) (UniProt P46063); experiment: qHTS Validation Assay for Inhibitors of RecQ-Like Dna Helicase 1 (RECQ1) (AID 2353);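 further: plate controls were DMSO vehicle for no effect and enzyme-free control for full effect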
Sequence of ATP-dependent DNA helicase Q1 (Homo sapiens) (P46063 whole entry, looked up): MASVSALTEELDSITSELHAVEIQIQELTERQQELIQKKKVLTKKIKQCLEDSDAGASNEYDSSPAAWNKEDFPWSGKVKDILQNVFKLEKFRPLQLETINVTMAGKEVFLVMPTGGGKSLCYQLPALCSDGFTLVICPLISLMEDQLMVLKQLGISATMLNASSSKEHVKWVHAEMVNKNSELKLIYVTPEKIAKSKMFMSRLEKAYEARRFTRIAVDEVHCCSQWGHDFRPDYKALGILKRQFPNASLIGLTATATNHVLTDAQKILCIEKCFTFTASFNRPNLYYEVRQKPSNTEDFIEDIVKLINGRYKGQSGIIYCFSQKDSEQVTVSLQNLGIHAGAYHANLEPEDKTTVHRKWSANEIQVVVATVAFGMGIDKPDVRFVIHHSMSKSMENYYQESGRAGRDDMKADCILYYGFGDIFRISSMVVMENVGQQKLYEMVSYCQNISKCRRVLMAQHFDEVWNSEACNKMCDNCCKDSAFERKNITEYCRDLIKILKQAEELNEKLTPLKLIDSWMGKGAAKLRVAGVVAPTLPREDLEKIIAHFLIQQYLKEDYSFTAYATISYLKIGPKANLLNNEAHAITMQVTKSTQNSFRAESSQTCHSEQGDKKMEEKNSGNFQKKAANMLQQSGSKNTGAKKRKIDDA
Summary of the method: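 50 nM RECQ1T1 preincubated 15 min with compound in Tris pH 8.0 buffer with MgCl2, DTT, Tween-20 and 2.5 ug/ml poly(dI-dC); started with 200 nM TAMRA/BHQ-2 forked duplex and 2 mM ATP. Unwinding read as fluorescence (525/598 nm), two reads 2 h apart.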

[11] = Quantitative high throughput screen for delayed death inhibitors of the malarial parasite plastid, 96 hour incubation (AID 488745); further: on the % scale 0 is the no-effect control and ±100 the full control effect; nearly all actives have a fitted effect of over 70% in size
Summary of the method: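 Luciferase-expressing P. falciparum in erythrocytes (2% hematocrit, 0.1% parasitemia) incubated with compound for 96 h at 37 C, 5% CO2, in RPMI 1640 with 0.5% Albumax. Growth inhibition read as decreased luminescence.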

[12] = Quantitative high throughput screen for delayed death inhibitors of the malarial parasite plastid, 48 hour incubation (AID 488752); further: on the % scale 0 is the no-effect control and ±100 the full control effect; nearly all actives have a fitted effect of over 65% in size
Summary of the method: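 Erythrocytes infected with firefly luciferase-expressing P. falciparum (2% hematocrit, 0.1% parasitemia) cultured with compound for 48 h at 37 C, 5% CO2, in RPMI 1640/0.5% Albumax. Growth inhibition read as loss of luminescence.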

[13] = molecular target: M-phase phosphoprotein 8 (Homo sapiens) (UniProt Q99549); experiment: qHTS Validation Assay for Inhibitors for MPP8 Chromodomain Interactions with Methylated Histone Tails (AID 488949);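 further: AlphaScreen signal from MPP8 chromodomain bound to biotinylated H3K9me3 peptide; top concentration of the series differs between compounds; on the % scale 0 is the no-effect control and ±100 the full control effect; nearly all actives have a fitted effect of over 55% in size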
Summary of the method: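 AlphaScreen proximity signal from streptavidin donor and Ni-chelate acceptor beads (10 ug/mL each) reported binding of MPP8 to trimethyl-K9 H3(1-18) peptide, both at 50 nM. The complex formed 30 min before a 30 min compound exposure at room temperature, in PBS pH 7.4.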

[14] = molecular target: Thyrotropin receptor (Homo sapiens) (UniProt P16473); experiment: qHTS Assay for Antagonists of the Thyroid Stimulating Hormone Receptor (AID 488980); further: 0% is about no effect
Sequence of Thyrotropin receptor (Homo sapiens) (P16473 whole entry, looked up): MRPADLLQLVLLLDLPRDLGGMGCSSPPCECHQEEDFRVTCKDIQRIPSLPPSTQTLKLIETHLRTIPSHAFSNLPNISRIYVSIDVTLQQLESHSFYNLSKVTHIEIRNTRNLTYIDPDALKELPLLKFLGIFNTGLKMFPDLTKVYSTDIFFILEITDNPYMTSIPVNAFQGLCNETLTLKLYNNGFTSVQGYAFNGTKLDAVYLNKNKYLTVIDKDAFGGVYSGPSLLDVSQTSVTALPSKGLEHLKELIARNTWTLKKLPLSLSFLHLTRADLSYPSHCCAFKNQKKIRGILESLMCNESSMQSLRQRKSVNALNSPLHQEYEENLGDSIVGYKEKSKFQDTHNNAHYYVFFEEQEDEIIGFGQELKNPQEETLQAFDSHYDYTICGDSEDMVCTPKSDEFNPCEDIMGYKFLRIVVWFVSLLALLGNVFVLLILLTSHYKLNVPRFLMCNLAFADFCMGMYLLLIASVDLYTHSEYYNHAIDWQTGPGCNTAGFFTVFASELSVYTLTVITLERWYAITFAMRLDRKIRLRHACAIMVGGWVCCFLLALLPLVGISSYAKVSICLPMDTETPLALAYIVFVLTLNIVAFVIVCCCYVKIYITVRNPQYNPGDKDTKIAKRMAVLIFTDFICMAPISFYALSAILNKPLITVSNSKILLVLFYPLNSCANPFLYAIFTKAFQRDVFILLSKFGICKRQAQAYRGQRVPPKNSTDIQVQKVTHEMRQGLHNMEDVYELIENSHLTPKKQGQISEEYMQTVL
Summary of the method: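 Inhibition of cAMP raised by EC80 TSH (4 nM final) was read by HTRF, with lysate cAMP competing against cAMP-d2 for cryptate antibody after 30 min at room temperature. The cells were transfected HEK293 held in phosphodiesterase inhibitor RO 20-1724 at 70 uM.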

[15] = molecular target: Thyrotropin-releasing hormone receptor (Homo sapiens) (UniProt P34981); experiment: qHTS for Small Molecule Agonists and Allosteric Enhancers of Human TRH Receptor: Validation Screen for Agonists (AID 493127;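 active means calcium activation more than 3 SD above the typical response in the agonist read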; further: 0% is about no effect); details: TRH receptor agonist cell assay; at 2 µM; stronger effect = higher value
Sequence of Thyrotropin-releasing hormone receptor (Homo sapiens) (P34981 whole entry, looked up): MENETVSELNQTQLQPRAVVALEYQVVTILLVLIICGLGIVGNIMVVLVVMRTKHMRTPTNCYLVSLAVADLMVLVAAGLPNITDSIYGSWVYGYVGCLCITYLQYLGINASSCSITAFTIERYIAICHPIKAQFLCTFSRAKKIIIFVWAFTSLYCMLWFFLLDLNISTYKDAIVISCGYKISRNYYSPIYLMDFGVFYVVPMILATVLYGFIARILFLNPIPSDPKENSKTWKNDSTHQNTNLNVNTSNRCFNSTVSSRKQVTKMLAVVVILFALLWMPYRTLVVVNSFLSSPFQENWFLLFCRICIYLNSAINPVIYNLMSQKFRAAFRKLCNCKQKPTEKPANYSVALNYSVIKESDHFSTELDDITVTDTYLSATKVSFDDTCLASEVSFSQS
Summary of the method: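 TRHR cells loaded with fluo-8 calcium dye; FDSS kinetic fluorescence (Ex 480/Em 530) read at 1 s/cycle after 23 nL compound addition. Agonist-mode calcium response recorded before the 10 nM TRH (EC20) addition.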

[16] = molecular target: Galactokinase (Homo sapiens) (UniProt P51570); experiment: qHTS Validation Assay for Inhibitors of Human Galactokinase (GALK) (AID 493189); further: 0% is about no effect
Sequence of Galactokinase (Homo sapiens) (P51570 whole entry, looked up): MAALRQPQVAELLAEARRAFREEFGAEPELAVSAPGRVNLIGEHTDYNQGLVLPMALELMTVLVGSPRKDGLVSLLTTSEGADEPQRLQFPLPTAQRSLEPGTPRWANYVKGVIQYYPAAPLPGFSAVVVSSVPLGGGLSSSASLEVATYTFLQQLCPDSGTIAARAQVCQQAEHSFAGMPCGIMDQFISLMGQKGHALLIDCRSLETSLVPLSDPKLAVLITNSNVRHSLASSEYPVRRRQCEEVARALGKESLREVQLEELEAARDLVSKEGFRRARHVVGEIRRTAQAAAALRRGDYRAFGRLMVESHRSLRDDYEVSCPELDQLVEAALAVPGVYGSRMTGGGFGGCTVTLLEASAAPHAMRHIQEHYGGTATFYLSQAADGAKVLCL
Summary of the method: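 Inhibition was measured as remaining ATP, detected by luciferase luminescence after a 1 h room-temperature reaction. Final conditions: 5 nM GALK, 100 uM galactose, 35 uM ATP, pH 8.0 HEPES buffer.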

[17] = Validation screen for small molecules that induce DNA re-replication in SW480 colon adenocarcinoma cells (AID 504364); further: 0% is about no effect
Summary of the method: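 SW480 cells (250/well) exposed 48 h at 37 C, 5% CO2, then Hoechst-stained 40 min. Nuclear DNA content imaged by fluorescence scanning (405 nm excitation, 500-530 nm emission); re-replication scored as increased nuclei with elevated intensity.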

[18] = molecular target: Rap guanine nucleotide exchange factor 3 (Homo sapiens) (UniProt O95398); experiment: Counterscreen qHTS for antagonist of cAMP-regulated guanine nucleotide exchange factor 3 (EPAC1) (AID 1645888);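 further: fluorescence loss as bound BODIPY-GDP is released from Rap1B; % of control where 0% means no effect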
Sequence of Rap guanine nucleotide exchange factor 3 (Homo sapiens) (O95398 whole entry, looked up): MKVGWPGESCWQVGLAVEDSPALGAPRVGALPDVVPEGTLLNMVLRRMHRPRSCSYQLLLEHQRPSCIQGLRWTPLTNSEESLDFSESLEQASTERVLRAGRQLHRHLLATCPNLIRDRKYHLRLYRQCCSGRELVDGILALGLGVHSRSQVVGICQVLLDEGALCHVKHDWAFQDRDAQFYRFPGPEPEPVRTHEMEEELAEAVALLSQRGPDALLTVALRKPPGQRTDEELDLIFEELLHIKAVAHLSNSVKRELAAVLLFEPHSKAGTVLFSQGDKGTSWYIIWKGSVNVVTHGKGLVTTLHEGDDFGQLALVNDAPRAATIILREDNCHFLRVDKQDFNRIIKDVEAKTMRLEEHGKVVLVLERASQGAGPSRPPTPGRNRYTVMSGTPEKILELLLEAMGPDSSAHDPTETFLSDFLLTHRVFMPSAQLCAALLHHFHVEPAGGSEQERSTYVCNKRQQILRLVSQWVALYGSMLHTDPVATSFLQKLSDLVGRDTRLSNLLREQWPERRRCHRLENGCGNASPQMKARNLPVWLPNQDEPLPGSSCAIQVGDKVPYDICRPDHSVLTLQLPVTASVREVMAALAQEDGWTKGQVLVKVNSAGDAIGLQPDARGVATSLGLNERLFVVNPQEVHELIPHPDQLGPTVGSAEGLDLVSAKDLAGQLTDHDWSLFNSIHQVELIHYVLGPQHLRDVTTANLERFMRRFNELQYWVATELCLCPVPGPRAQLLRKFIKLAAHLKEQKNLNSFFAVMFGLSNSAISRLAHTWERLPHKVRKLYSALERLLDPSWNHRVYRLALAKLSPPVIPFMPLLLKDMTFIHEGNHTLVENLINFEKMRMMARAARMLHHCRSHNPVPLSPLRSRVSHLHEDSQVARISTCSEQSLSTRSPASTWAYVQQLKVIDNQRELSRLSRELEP
Summary of the method: (§1)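 Rap1B–BODIPY-GDP (250 nM) with 50 uM GDP; compounds pin-transferred to 9.74 nM–152 uM final (activator) or from 7.32 nM upwards (inhibitor). Fluorescence Ex/Em 480/540 nm read at 5 and 30 min, then after adding cAMP or buffer, at room temperature.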

[19] = molecular target: Rap guanine nucleotide exchange factor 3 (Homo sapiens) (UniProt O95398); experiment: Counterscreen qHTS for agonist of cAMP-regulated guanine nucleotide exchange factor 3 (EPAC1) (AID 1645889); further: % of control where 0% means no effect; nearly all actives have a fitted effect of over 40% in size
Summary of the method: as §1

[20] = molecular target: Catechol O-methyltransferase (Homo sapiens) (UniProt P21964); experiment: Confirmatory Screen for Target Class Profiling of Small Molecule Inhibitors of Methyltransferases (AID 1745852; calls by dose curve; further: potency means the concentration at half of the fitted maximal effect; on activity change, negative = inhibition: on the % scale 0 is the no-effect control and ±100 the full control effect); details: MTase-Glo luminescence, SAH detection, recombinant enzyme; measured here: COMT max response; stronger effect = lower value
Sequence of Catechol O-methyltransferase (Homo sapiens) (P21964 whole entry, looked up): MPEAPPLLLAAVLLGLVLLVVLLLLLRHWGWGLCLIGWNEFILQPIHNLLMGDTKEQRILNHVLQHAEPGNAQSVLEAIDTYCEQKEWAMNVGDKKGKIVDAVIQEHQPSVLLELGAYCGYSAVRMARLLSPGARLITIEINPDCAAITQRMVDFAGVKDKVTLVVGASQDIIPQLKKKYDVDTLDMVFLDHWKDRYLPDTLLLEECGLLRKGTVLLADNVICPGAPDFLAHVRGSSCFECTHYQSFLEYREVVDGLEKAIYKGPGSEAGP

[21] = molecular target: Guanidinoacetate N-methyltransferase (Homo sapiens) (UniProt Q14353); experiment: as above; details: activity change, negative = inhibition: at 57.3 µM (top of the series) unless noted
[22] = molecular target: Nicotinamide N-methyltransferase (Homo sapiens) (UniProt P40261); experiment: as above; details: MTase-Glo luminescence, SAH detection, recombinant enzyme; measured here: NNMT max response; stronger effect = lower value
Sequence of Nicotinamide N-methyltransferase (Homo sapiens) (P40261 whole entry, looked up): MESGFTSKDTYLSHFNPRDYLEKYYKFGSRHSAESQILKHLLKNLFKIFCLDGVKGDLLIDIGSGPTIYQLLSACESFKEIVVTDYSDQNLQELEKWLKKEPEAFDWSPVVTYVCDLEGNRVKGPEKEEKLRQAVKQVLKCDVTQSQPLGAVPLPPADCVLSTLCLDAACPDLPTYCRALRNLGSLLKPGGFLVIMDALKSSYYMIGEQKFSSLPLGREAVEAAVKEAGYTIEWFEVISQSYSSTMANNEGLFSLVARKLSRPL

[23] = molecular target: Phenylethanolamine N-methyltransferase (Homo sapiens) (UniProt P11086); experiment: as above; details: MTase-Glo luminescence, SAH detection, recombinant enzyme; measured here: PNMT max response; stronger effect = lower value
Sequence of Phenylethanolamine N-methyltransferase (Homo sapiens) (P11086 whole entry, looked up): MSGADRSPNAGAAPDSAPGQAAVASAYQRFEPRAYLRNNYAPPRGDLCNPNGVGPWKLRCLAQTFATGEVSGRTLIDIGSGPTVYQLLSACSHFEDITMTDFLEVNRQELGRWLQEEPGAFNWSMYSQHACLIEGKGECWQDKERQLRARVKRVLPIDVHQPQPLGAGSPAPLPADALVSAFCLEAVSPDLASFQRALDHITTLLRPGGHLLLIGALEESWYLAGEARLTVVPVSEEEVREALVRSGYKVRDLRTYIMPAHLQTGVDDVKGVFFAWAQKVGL

Structure (SMILES): CC[C@H](C)C(=O)O[C@H]1CCC=C2C=C[C@H](C)[C@H](CC[C@@H]3C[C@H](O)CC(=O)O3)C21 (some centres not stated)
- Potency [1]: inactive
- outcome [2]: inactive
- Potency [3]: inactive
- Potency [4]: inactive
- Potency [5]: inactive
- Potency [6]: inactive
- Potency [7]: inactive
- Potency [8]: inactive
- outcome [9]: inactive
- outcome [10]: inactive
- Potency [11]: inactive
- Potency [12]: inactive
- Potency [13]: inactive
- outcome [14]: inactive
- activation [15]: -5% (inactive)
- outcome [16]: inactive
- Potency [17]: inactive

Structure (SMILES): CN(C)/C=C/c1onc(-c2c(Cl)cccc2Cl)c1C#N
- Potency [18]: inactive
- Potency [19]: inactive

Structure (SMILES): COc1ccc(-c2n[nH]c(C)c2-c2ccccc2OC)c(O)c1
- Potency [18]: inactive
- Potency [19]: inactive

Structure (SMILES): COc1ccc(-c2nc3ccccc3nc2-c2ccccc2)cc1OC
- Potency [18]: inactive

Structure (SMILES): Cn1c(=O)n(C)c2cc(S(=O)(=O)Nc3ccc(-c4nnc(-c5ccccc5)o4)c(Cl)c3)ccc21
- activity [20]: -28.6%
- activity change, negative = inhibition [21]: -7.85%
- activity [22]: -40.4%
- activity [23]: -17.1%

Structure (SMILES): Cc1ccc2c(c1)c(-n1cccc1)c1n2CC(C)(C(=O)NCCC(C)C)N(Cc2cccnc2)C1=O (configuration not stated)
- activity [20]: 4.4%
- activity change, negative = inhibition [21]: 0%
- activity [22]: -51.8%
- activity [23]: 0%

Structure (SMILES): COc1cccc([C@H]2Nc3ccc(S(=O)(=O)Nc4ccc(C)cc4C)cc3[C@H]3C=CC[C@H]32)c1
- activity [20]: -17.4%
- Potency [21]: 27.1 µM (active)
- activity [22]: -21.2%
- activity [23]: -27.1%

Structure (SMILES): CN(CCCNC(=O)CCCc1nnc2n3nc(-c4ccccc4)nc3c3ccccc3n12)Cc1ccccc1
- activity [20]: 2.29%
- activity change, negative = inhibition [21]: 0%
- activity [22]: -6.15%
- activity [23]: 3.41%

Structure (SMILES): Cn1c(=O)n(C)c2cc(S(=O)(=O)N3CCN(C4CCCCC4)CC3)c(Cl)cc21
- activity [20]: -1.77%
- activity change, negative = inhibition [21]: 2.61%
- activity [22]: -10.5%
- activity [23]: -13.7%

Structure (SMILES): CCNc1nccc(N2CCC(CC(=O)NCC(C)C)CC2)n1
- activity [20]: -2.4%
- activity change, negative = inhibition [21]: -5.08%
- activity [22]: -6.4%
- activity [23]: -1.27%

Structure (SMILES): O=c1c2ccccc2n2c(-c3ccc(F)c(F)c3)nnc2n1Cc1ccccc1Cl
- activity [20]: -2.11%
- activity change, negative = inhibition [21]: 0%
- activity [22]: -2.95%
- activity [23]: -3.63%

Structure (SMILES): Cc1noc2c(NC3CCN(C)CC3)cc(-c3cccs3)nc12
- activity [20]: 7.59%
- activity change, negative = inhibition [21]: 13.7% [at 85.7 µM]
- activity [22]: 0.3%
- activity [23]: -6.76%

Structure (SMILES): CCCC1c2cccn2CCN1C(=O)Nc1cc(Cl)ccc1C (configuration not stated)
- activity [20]: 1.08%
- Potency [21]: inactive
- activity [22]: -4.96%
- activity [23]: -0.621%

Structure (SMILES): COc1ccc(CCNC(=O)c2ccc3c(=O)[nH]c4c(C(=O)NCC5CCCO5)sc(=S)n4c3c2)cc1OC (configuration not stated)
- activity [20]: -41.4%
- Potency [21]: 27.1 µM (active)
- activity [22]: -23.3%
- activity [23]: -16.5%

Structure (SMILES): O=C1COc2ccc(-c3cccc(O)c3)nc2CN1Cc1ccc(C(F)(F)F)cc1
- activity [20]: -39%
- activity change, negative = inhibition [21]: -7.53% [at 85.7 µM]
- activity [22]: -22.9%
- activity [23]: -51.9%

Structure (SMILES): Cc1cccc(N2CCN(C(=O)c3ccc4c(=O)[nH]c5c(C(=O)NC(C)C)sc(=S)n5c4c3)CC2)c1C
- activity [20]: -37.2%
- activity change, negative = inhibition [21]: 0.0257%
- activity [22]: -76.7%
- activity [23]: -28.7%

Structure (SMILES): C[C@H]1CN(C(=O)c2nn(C)c3ccccc23)C[C@@H]1c1nc(-c2cccnc2)no1
- activity [20]: 15.6%
- activity change, negative = inhibition [21]: 7.54%
- activity [22]: -94%
- activity [23]: 7.38%

Structure (SMILES): CN(CCCNC(=O)CCc1nnc2n(Cc3ccccc3)c(=O)c3ccccc3n12)Cc1ccccc1
- activity [20]: 1.61%
- activity change, negative = inhibition [21]: 0%
- activity [22]: -7.26%
- activity [23]: -2.41%

Structure (SMILES): CCNc1nc2c(s1)C(c1cccc(F)c1)CC(=O)N2 (configuration not stated)
- activity [20]: -12.6%
- Potency [21]: 42.9 µM (active)
- activity [22]: -25%
- activity [23]: -19.2%
